Luc counter: counter-screen: inhibitors of Kinase-Glo firefly luciferase; Q27757; hit rate 0.28% among 200,000; Potency, µM (highest dose often 38.3 µM), actives largely listed as inhibitors; Kinase-Glo luciferase, ATP luminescence, 8 min; AID 1379; note: nearly all actives have a fitted effect of over 60% in size
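Light output from Kinase-Glo luciferase with luciferin and 10 uM ATP in 50 mM imidazole pH 7.2, KCl, MgCl2, Tween 20, BSA; compound pin-delivered, 8-min ambient incubation, then luminescence read.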
HPGD inh: HPGD (human) dehydrogenase inhibition; P15428; purified HPGD, NADH fluorescence kinetic, PGE2 substrate; Potency, µM, actives largely listed as inhibitors; hit rate 4.3% among 150,000; AID 894; active = well fitted inhibition curve with a large enough effect, not every such curve was filed as active; inconclusive = small, poorly fitted or top-dose-only effect, or another doubt; inactive = no such curve, though single readings can be large or run the other way
Target sequence (P15428 whole entry, looked up): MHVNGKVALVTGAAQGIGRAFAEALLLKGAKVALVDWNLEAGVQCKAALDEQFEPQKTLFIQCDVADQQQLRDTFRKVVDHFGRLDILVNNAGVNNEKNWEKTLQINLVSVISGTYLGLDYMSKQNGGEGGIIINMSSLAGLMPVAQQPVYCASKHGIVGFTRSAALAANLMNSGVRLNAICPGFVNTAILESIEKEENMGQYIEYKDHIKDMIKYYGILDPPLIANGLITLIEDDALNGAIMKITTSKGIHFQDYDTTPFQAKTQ
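20 nM HPGD preincubated 15 min at room temperature with compound in 50 mM Tris-HCl pH 8, 0.01% Tween 20. Started with 1 mM NAD+ and 30 uM prostaglandin E2; NADH fluorescence (360/450 nm) read 5 times over 30-s intervals, last minus first.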
LMNA splice mod: modulators of lamin A splicing. HeLa LMNA splicing GFP/RFP minigene ratio, 48 h. Potency, µM (titrated, usually from 46.1 µM), most hits filed as inhibitors. hit rate 0.01% among 200,000; active = well fitted inhibition curve with a large enough effect in the signal ratio, with a control signal flat, not every such curve was filed as active; inconclusive = small, poorly fitted or top-dose-only effect, or effect the other way, or a change in a side signal; the % refers to the signal ratio
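S3 HeLa cells stably expressing lamin A-EGFP splicing minigene plus DsRed2, 600 cells/well, 48 h compound exposure at 37C. Laser-scanning cytometry; analysed as GFP (500-530 nm)/RFP (575-640 nm) total intensity ratio; 0.5% DMSO vehicle.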
ALDH1A1 block: inhibitors of human aldehyde dehydrogenase 1A1. AID 1030. Purified ALDH1A1, NADH fluorescence, propionaldehyde substrate. Potency, µM (series often up to 75.3 µM), hits mostly inhibitors. hit rate 7.3% among 220,000; active = well fitted inhibition curve with a large enough effect, not every such curve was filed as active; inconclusive = small, poorly fitted or top-dose-only effect, or another doubt; inactive = no such curve, though single readings can be large or run the other way
IMPase Li cell: membrane-permeable IMPase blocker, potentiated with lithium; CHO-M1 cells, IP1 TR-FRET (IP-One), carbachol + lithium; Potency, µM (top dose mostly 59.4 µM), most hits filed as inhibitors; hit rate 0.35% among 210,000;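 note: IP1 builds up when IMPase is blocked and the TR-FRET signal falls; nearly all actives have a fitted effect of over 50% in size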
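Lithium-sensitised IP1 accumulation assay; M1-expressing CHO cells treated 30 min at 37C with compound. Competitive antibody detection by time-resolved FRET followed a 10 min room-temperature lysis step.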
Numbers stand for hits; - = inactive; ? = inconclusive; . = not tested or not shown; [ ] = remark or other dose. An excerpt weighted towards active compounds, which were near 9% of everything screened. Unless noted, calls come from the whole dose curve; as a rule, active = well fitted curve in the direction sought with a large enough effect; inconclusive = small, poorly fitted or top-dose-only effect, or another doubt; inactive = no such curve, though single readings can be large; an effect the other way counts as inactive or inconclusive.

SMILES	Luc counter	HPGD inh	LMNA splice mod	ALDH1A1 block	IMPase Li cell
Cc1cc(NC(=O)c2cc(-c3ccccc3)on2)no1	-	-	-	-	-
Cc1cccc(N2CCN(C(=O)Cn3c(-c4cccs4)cc4ccccc43)CC2)c1C	.	.	-	.	.
CC(C)Cc1nc2oc3c(N4CCN(CCO)CC4)ncnc3c2c2c1CCCC2	-	-	-	7.9µM	-
CCCc1nnc(NC(=O)Cn2c(=O)oc3cc(Br)ccc32)s1	-	?	-	?	-
Cc1ccc(C(=O)NCc2ccco2)cc1Br	-	-	-	?	-
CCCC(c1nnnn1Cc1ccco1)N1CCN(C(=O)c2ccco2)CC1 (stereo not given)	-	-	-	12.6µM	-
O=C(c1ccccc1)N1CCN(c2ccc([N+](=O)[O-])c(NCc3cccnc3)c2)CC1	-	-	-	11µM	-
CCN(CC)CC[n+]1ccc2c(C)c3[nH]c4ccc(O)cc4c3c(C)c2c1	-[7.66 µM]	?	.	-[13.5 µM]	-
O=C(NCc1ccc(N2CCCC2=O)cc1)c1ccc(F)cc1	-	.	?	-	-
COc1ccc(C/C(C)=N/NC(=S)Nc2ccc(C)c(C)c2)cc1	.	.	-	24µM	.
CCOC(=O)c1ccc(NC(=O)c2ccccc2C)cc1	-	-	-	?	-
CCCCN1C(=O)C(NC(C)=O)c2ccccc21 (stereo not given)	-	-	-	0.11µM	-
O=C(NNc1ccc([N+](=O)[O-])cc1)c1ccccc1Cl	-	.	.	-	-
O=C(CSc1ccc(-c2ccccn2)nn1)c1ccc([N+](=O)[O-])cc1	-	.	.	1µM	-
COc1ccc(OC)c(CCNc2ncnc3onc(-c4ccc(F)cc4)c23)c1	.	.	-	.	.
Cc1ccc(C(=O)OCc2nnc(-c3ccccc3)o2)o1	-	7.08µM	-	-	-
CN(C)CC(=O)Nc1cc(C(F)(F)F)ccc1Cl	-	-	-	-	-
Cc1c(Cc2ccccc2)sc(N)c1C(N)=O	-	28µM	-	16µM	-
CCOC(=O)N1CCN(C(=O)CCC(=O)N2CCOc3ccc(C)cc32)CC1	.	.	-	25µM	.
O=[N+]([O-])c1ccc(-c2csc(Nc3ccccc3)[n+]2Cc2ccccc2)cc1	-	-	?	31.6µM	-
CCOC(=O)C1C(c2ccccc2)C(C(=O)OCC)S(=O)(=O)C(CCN(CC)CC)S1(=O)=O (stereo not given)	-	.	-	-	-
CC(CN(C)Cc1ccccc1)OC(=O)c1cccc(F)c1 (stereo not given)	-	-	-	-	-
COCC(=O)N1CCC2(CCCN(C(=O)Nc3ccc(OC)cc3)C2)CC1	-	-	.	-	-
C=CCOC(=O)C(=O)/C=C/c1csc2ccccc12	.	.	.	10µM	-
Cc1ccc(/C=C/C(=O)N2CCCC(C(N)=O)C2)o1 (stereo not given)	.	.	.	14µM	.
SMILES	Luc counter	HPGD inh	LMNA splice mod	ALDH1A1 block	IMPase Li cell
CN=c1scc(-c2ccccc2F)n1/N=C/c1ccc(O)c(O)c1O	11µM	.	-[9.22 µM]	5.6µM	-
Cc1cc(C)c(NC(=O)C2CC(=O)N(Cc3ccccc3)C2)c(C)c1 (stereo not given)	-	.	-	-	-
Cc1cccc(OCC(=O)Nc2nnc(-c3ccco3)s2)c1	-	.	-	32µM	-
O=C(CN1C(=O)CCc2cc(S(=O)(=O)N3CCOCC3)ccc21)Nc1cccc(C(F)(F)F)c1	.	.	-	.	.
CCOC(=O)C1CCN(C2CC(=O)N(c3ccc(OCC)cc3)C2=O)CC1 (stereo not given)	-	-	?	28µM	-
Cc1ccccc1CNC(=O)c1ccc(Cl)c([N+](=O)[O-])c1	-	-	?	?	-
Cc1cccc(C)c1NC(=O)CSc1nnc(-c2ccoc2C)n1C	-	-	-	-	-
Cc1ccc(-n2c(SCC(N)=O)nnc2-c2ccc(S(=O)(=O)N3CCCCC3)cc2)c(C)c1	-	-	-	?	-
Fc1ccc(-c2nnc3sc(C4COc5ccccc5O4)nn23)cc1 (stereo not given)	-	28µM	?	-	-
C=C(C(=O)C(C)(C)O)C(O)c1ccc([N+](=O)[O-])cc1 (stereo not given)	-	25µM	.	?	-
COc1ccc(C2C(C#N)=C(N)OC3=C2C(=O)CC(C)(C)C3)cc1 (stereo not given)	-	.	-	4.5µM	-
COC(=O)c1cc2c(-c3ccccc3)c(C)c3ccccn3c-2c1C(=O)OC	-	-	?	20µM	-
Cc1ccc(NC(=O)COC(=O)CC2CCCC2)cc1Cl	-	.	-	22µM	-
COc1ccc(C(C(=O)Nc2ccc(C(C)C)cc2)N(Cc2ccco2)C(=O)CC2NC(=O)NC2=O)cc1 (stereo not given)	-	.	.	25µM	-
O=c1c2ccccc2ncn1CCOc1ccccc1[N+](=O)[O-]	-	.	-	-	-
Cc1ccc(-c2ccc(NC(=O)C3C4C=CC(C4)C3C(=O)O)cc2)o1 (stereo not given)	-	20µM	-	?	-
COc1ccc(C(=O)CSc2n[nH]c(C)n2)cc1[N+](=O)[O-]	-	.	.	10µM	-
N#CCC(=O)Nc1ccc(C(=O)Nc2cccnc2)cc1	.	.	.	-	.
c1ccc(Sc2cnc3ccccc3n2)cc1	-	?	-	-	13µM
CCOC(=O)NCCOC(=O)Nc1ccc(Cl)cc1	-	.	-	-	-
Cc1occc1C(=O)Nc1ccc2c(c1)OCO2	?	-	-	-	-
Cc1cc(C)n(-c2nc(C)c(C)c(=O)n2CC(=O)Nc2ccc([N+](=O)[O-])cc2)n1	.	.	-	.	.
CCCOc1ccc(-c2nn(-c3ccccc3)cc2/C=C2\SC(=S)N(C3CCS(=O)(=O)C3)C2=O)cc1 (stereo not given)	-	-	-	-	-
N=c1nc(N)nc(N)n1-c1ccc(S(N)(=O)=O)cc1	-[7.66 µM]	-	.	-[13.5 µM]	-
C/C(=C\c1ccccc1)CN1CCC(C(=O)N2CCC(C)CC2)CC1	-	-	-	35µM	-
SMILES	Luc counter	HPGD inh	LMNA splice mod	ALDH1A1 block	IMPase Li cell
COc1ccc(Nc2nnc(SCC(=O)c3cc(C)n(CC4CCCO4)c3C)s2)cc1 (stereo not given)	-	-	?	6.3µM	-
CN1CCN(c2ccc(S(=O)(=O)N3CCCCC3)cc2[N+](=O)[O-])CC1	-	.	-[9.22 µM]	-	-
CN(C)C(=O)c1ccc(-c2nccc(NCc3cccnc3)n2)cc1	-	14µM	-	-	-
Cn1c(/N=C/c2ccc3c(c2)OCO3)nc2ccccc21	11µM	-	-	?	-
Cc1cc(C)c2c(NC(=O)CCl)nn(C)c2n1	-	.	-	?	-
O=C(CN1C(=O)C2(OCCO2)c2ccccc21)c1ccc(Br)cc1	.	.	?	14µM	.
Cc1cccc(C#Cc2ccccc2)n1	13µM	?	?	-	-
CC(/C=N/NC(=S)Nc1cccc(S(=O)(=O)N(C)C)c1)c1ccccc1 (stereo not given)	-	35µM	-	7.9µM	-
COc1ccc(CNC(=O)CN(Cc2ccc(OC)cc2)C(=O)c2csnn2)cc1	-	.	.	2.24µM	-
CCc1sc(Nc2cccc(C)c2C)nc1-c1cc2cccc(OC)c2oc1=O	.	.	-	.	.

Screens: PubChem BioAssay, National Center for Advancing Translational Sciences (NCATS)
